The structures appear in SMILES notation. The whole screen tested about 320,000 compounds, of which about 2,100 (0.66%) were called active. Another 53% or so got no clear call; they are omitted. Calls come from the whole dose curve; as a rule, active = well fitted inhibition curve with a large enough effect in the signal ratio, with a control signal flat (not every such curve was filed as active); inconclusive = small, poorly fitted or top-dose-only effect, or effect the other way, or a change in a side signal; inactive = flat fitted curve, though single readings scatter; the % refers to the signal ratio. This excerpt belongs to a sample that is enriched for actives.
Potency is the fitted concentration of half-maximal effect.

The nature of this experiment: qHTS Assay for Lipid Storage Modulators in Drosophila S3 Cells.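 For cell number change: cells counted by Cell Tracker Red CMTPX staining in the red channel.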 For lipid storage change, negative = inhibition: % is set by controls: 0 for no effect and ±100 for the full control effect. The settings on record: BODIPY lipid droplet fluorescence, 18-24 h, cells fed with added oleic acid; cell number change: measured here: cell count max response; series mostly up to 46.1 µM; lipid storage change, negative = inhibition: at the top concentration. The method, boiled down: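 Drosophila S3 cells loaded with oleic acid (400 uM, as added) and compounds at several concentrations; lipid droplets imaged by 488-nm laser-scanning cytometry, 500–530 nm intensity and object ratio to cell channel. Percent activity normalized to 20 uM Triacsin C.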
(In general: In qHTS, concentration-response curves come from the screen itself.)
With `CCOc1ccc(/C=N/n2c(SC)nnc(C(C)(C)C)c2=O)cc1`, the “lipid storage change, negative = inhibition” value is 3.3% (inactive) and the cell number change stood at -13.9%.

`Cc1nc(N/N=C/c2ccccn2)sc1C`: the “lipid storage change, negative = inhibition” value is -3.98% (inactive) and the cell number change was -10.6%.

In the case of `Cc1ccc(-c2cc(C(=O)NC3CCCC3)no2)cc1`, the “lipid storage change, negative = inhibition” value was 71.1% (inactive) and the cell number change is -1.32%.

Regarding `Cc1cccc(Nc2nc(N)nc(CN3CCN(c4ccc(F)cc4)CC3)n2)c1`, the “lipid storage change, negative = inhibition” value is 13.2% (inactive) and the cell number change was -18.7%.

As to `CCc1ccccc1N(CC(=O)NCc1ccco1)C(=O)CCC(=O)Nc1nccs1`, the outcome was inactive and the cell number change stood at 6.09%.

On to `Cn1c(OCc2ccc3c(c2)OCO3)nc2c1c(=O)n(Cc1ccc(Cl)c(Cl)c1)c(=O)n2C`, for which the “lipid storage change, negative = inhibition” value was -1.56% (inactive) and the cell number change came out at 10.2%.

With `CSCc1ccc(C(=O)NC2CC(C)(C)Cc3c2cnn3-c2ccc(F)cc2)o1` (stereo unspecified), the Potency is 25.9 µM (active) and the cell number change is -25.2%.

For `Cc1ccc(-c2nnc(SCC(=O)Nc3ccc(N4CCOCC4)cc3)o2)cc1`, the “lipid storage change, negative = inhibition” value is 13.5% (inactive) and the cell number change was found to be -5.45%.

Turning to `COCCCNC(=O)CN(c1cccc(Cl)c1)S(C)(=O)=O`, the “lipid storage change, negative = inhibition” value is 4.41% (inactive) and the cell number change is -7.55%.

In the case of `Nc1nnc(SCC(=O)Nc2ccc(S(=O)(=O)N3CCOCC3)cc2)s1`, the compound was classed as inactive.

Take `COc1cccc(C2NC(=O)NC(C)=C2C(=O)Nc2cc(OC)ccc2OC)c1` (stereo unspecified): the “lipid storage change, negative = inhibition” value is 15.1% (inactive) and the cell number change was found to be 10.2%.

On to `CCc1ccc(NC(=O)C/C(C)=N/NC(=O)OCc2ccc(OC)cc2)cc1`, for which the “lipid storage change, negative = inhibition” value is 4.54% (inactive) and the cell number change was 1.96%.

Regarding `O=C1NC(=S)N/C1=C/c1ccc(Oc2ccc(C(F)(F)F)cc2[N+](=O)[O-])c(Cl)c1`, the “lipid storage change, negative = inhibition” value was -0.498% (inactive) and the cell number change was -6.9%.

With `CN(C)CCCNCCCNC(=O)/C(=N\O)c1ccccn1`, the “lipid storage change, negative = inhibition” value was 1.85% (inactive) and the cell number change is 11.1%.

Take `CC1NC(=O)c2ccccc2-n2c1nc1cc(F)ccc1c2=O` (stereo unspecified): the “lipid storage change, negative = inhibition” value is -24.4% (inactive) and the cell number change was determined as 0.361%.

As for `C=CCNC(=S)NNC(=O)C(CCCC)CC(C)O` (stereo unspecified), the Potency was 29.1 µM (active) and the cell number change is -5.26%.

As for `COC(=O)c1ccc(S(=O)(=O)N2CCCN(Cc3cccc(Br)c3F)CC2)n1C`, the “lipid storage change, negative = inhibition” value was 25.4% (inactive).

Take `Cc1cc(C)nc(OC(C(=O)O)C(OCc2ccccc2)(c2ccccc2)c2ccccc2)n1` (stereo unspecified): the “lipid storage change, negative = inhibition” value is 14.5% (inactive) and the cell number change worked out at -6.47%.

With `Nc1nonc1-n1nnc(C(=O)N/N=C/c2ccc(OCc3ccccc3)cc2)c1CN1CCCCC1`, the call was inactive.

For `CCc1ccc(C(=O)COC(=O)CNC(=O)COc2ccccc2)cc1`, the compound was classed as inactive and the cell number change is -0.597%.

Take `CNc1nc(N)c([N+](=O)[O-])c(Nc2ccccc2OC)n1`: the compound was classed as inactive and the cell number change came out at 11.2%.

Consider `CCOC(=O)c1c(-c2ccc(C)cc2)csc1NC(=O)/C(C#N)=C/c1ccc(O)c(OC)c1`, for which the Potency is 23.1 µM (active) and the cell number change stood at -27.7%.

As to `Cc1ccc(-n2cc(S(=O)(=O)c3ccc(C)cc3)[nH]c2=O)cc1`, the “lipid storage change, negative = inhibition” value is 6.81% (inactive) and the cell number change was 12.8%.

Take `CN1CCN(C(=O)C2=C[C@@H](c3csc4ccccc34)C[C@@H](OCc3ccc(CO)cc3)O2)CC1`: the “lipid storage change, negative = inhibition” value was 6.22% (inactive) and the cell number change stood at 5.1%.

For `CCOC(=O)CN(C(=O)COc1nc(C)cc(C)c1C#N)c1cccc(Cl)c1`, the “lipid storage change, negative = inhibition” value was 3.11% (inactive) and the cell number change came out at 6.09%.

`CC1CCN(S(=O)(=O)c2ccc(NC(=O)c3ccco3)cc2)CC1`: the Potency was 16.4 µM (active) and the cell number change is -3.17%.

Consider `CCOC(=O)CNc1c(-c2ccc(O)cc2)nc2ccccn12`, for which the “lipid storage change, negative = inhibition” value is 21.7% (inactive) and the cell number change was 4.87%.

For the compound `COC(=O)c1ccc(COC(=O)C2CC(O)CN2S(=O)(=O)c2ccc([N+](=O)[O-])cc2)cc1` (stereo unspecified), the “lipid storage change, negative = inhibition” value was -0.843% (inactive) and the cell number change amounted to 2.24%.

On to `CCOC(=O)CC(NC(=O)c1cc2ccccc2oc1=O)c1cccc([N+](=O)[O-])c1` (stereo unspecified), for which the “lipid storage change, negative = inhibition” value is 11.5% (inactive) and the cell number change stood at 11.6%.

`O=c1cc(NCc2ccco2)[nH]c(=O)n1-c1ccc(Br)cc1`: the “lipid storage change, negative = inhibition” value is 1.04% (inactive) and the cell number change is -12.2%.

`CCSc1nc(-c2ccccc2)nc(C(Cl)Cl)n1`: the Potency was 5.17 µM (active) and the cell number change was -6.95%.

For the compound `CC(C)(C)c1[nH]ncc1[N+](=O)[O-]`, the compound was classed as inactive and the cell number change was -8.1%.

Consider `CC(C)CC(NC(=O)c1ccccc1NC(=O)c1ccccc1)C(=O)O` (stereo unspecified), for which the “lipid storage change, negative = inhibition” value was 0.37% (inactive) and the cell number change is -8.71%.

Consider `O=C1Nc2ccccc2N(O)N1c1cc(-c2ccccc2Cl)no1`, for which the call was inactive.

As to `O=c1nc(-c2ccccc2)cc(C(F)(F)F)[nH]1`, the “lipid storage change, negative = inhibition” value is -9.25% (inactive) and the cell number change was -9.42%.

Consider `CCc1nn(CCCC(=O)N2CCN(c3cccc(C)c3C)CC2)c(=O)c2cc3occc3n12`, for which the outcome was inactive.

As for `Cn1cccc1CC(=O)N/N=C/c1ccc(Cl)cc1`, the “lipid storage change, negative = inhibition” value is 16.8% (inactive) and the cell number change is -7.57%.

Take `CCN1CCN(Cc2c(C(=O)N/N=C(\C)c3ccc(Cl)c(Cl)c3)nnn2-c2nonc2N)CC1`: the “lipid storage change, negative = inhibition” value is -18.5% (inactive) and the cell number change was -0.855%.

On to `CC(=O)c1nn(-c2ccc(Cl)cc2)c(=O)[nH]c1=O`, for which the result was inactive.

As to `CCOC(=O)c1cccc(NC(=O)CNC(=O)C2CCCCC2)c1`, the compound was called inactive and the cell number change is 12.1%.

For `Clc1ccc(Cn2ncc3c(N4CCCC4)ncnc32)cc1`, the outcome was inactive and the cell number change is -16%.

As to `CCCN(CC(=O)Nc1ccccc1C)C(=O)c1ccc(-c2ccc([N+](=O)[O-])cc2)o1`, the Potency was 11.6 µM (active).

For the compound `Cc1cccc(NC(=O)c2ccc3c(=O)n(CC4CCCO4)c(=S)[nH]c3c2)c1` (stereo unspecified), the Potency was 2.91 µM (active) and the cell number change is 0.855%.

In the case of `O=C(COC(=O)c1cccnc1Cl)Nc1cccc(S(=O)(=O)N2CCCCC2)c1`, the “lipid storage change, negative = inhibition” value is -4.42% (inactive) and the cell number change is -11.8%.

Take `CCOC(=O)c1sc(N(Cc2ccccc2)C(=O)COC(=O)c2cnccn2)nc1C`: the compound was classed as inactive.

Take `O=C1C(=O)N(CCN2CCOCC2)C(c2ccccn2)/C1=C(/O)c1ccc(Cl)cc1` (stereo unspecified): the “lipid storage change, negative = inhibition” value was 4.03% (inactive) and the cell number change is 8.56%.

With `O=C(NC1(Cc2ccc(O)cc2)CCCCC1)c1ccccc1`, the Potency was 5.17 µM (active) and the cell number change was -23.1%.

In the case of `NC(=O)CNC(=O)c1cccc(Cl)c1`, the compound was classed as inactive and the cell number change was 1.9%.

As to `CC(NC(=O)c1ccccc1F)c1nnc(SCC(=O)N2CCN(c3ccccc3)CC2)n1C` (stereo unspecified), the Potency is 0.82 µM (active) and the cell number change is -26.5%.

For `CCc1nnc(NC(=O)CSc2nnc(CSc3nc(C)cc(C)n3)o2)s1`, the “lipid storage change, negative = inhibition” value is 7.1% (inactive) and the cell number change was 9.83%.

With `O=C(CCn1[nH]c(=O)c2ccccc2c1=O)NCCO`, the Potency was 11.6 µM (active) and the cell number change was 1.53%.

Regarding `CN(C)S(=O)(=O)N(CCN1CCOCC1)Cc1ccccc1F`, the Potency is 9.2 µM (active) and the cell number change was 6.57%.

With `COC(=O)CCN(C(=O)c1ccc(C)c([N+](=O)[O-])c1)c1ccccn1`, the “lipid storage change, negative = inhibition” value was 18% (inactive) and the cell number change was 16.9%.

Regarding `CCCCC(=O)Nc1ccc(C(=O)N2CCN(C)CC2)cc1`, the “lipid storage change, negative = inhibition” value is 13.2% (inactive).

For the compound `CC1CN(C(=O)CCN2C(=O)c3ccccc3C2=O)CC(C)O1` (stereo unspecified), the “lipid storage change, negative = inhibition” value is 3.2% (inactive) and the cell number change was determined as 7.71%.

`Cn1c(Cn2c(=O)sc3ccccc32)nnc1SCC(=O)N1CCOCC1`: the outcome was inactive and the cell number change was determined as 7.25%.

Take `COc1cc(C(=O)Nc2cc(-c3cn4cccnc4n3)ccc2C)cc(OC)c1OC`: the “lipid storage change, negative = inhibition” value is 9.88% (inactive) and the cell number change amounted to -3.97%.

On to `COc1cccc(N2CCN(c3nc(C)cc(=O)[nH]3)CC2)c1`, for which the “lipid storage change, negative = inhibition” value was -16.9% (inactive) and the cell number change amounted to 15.9%.

With `O=C(Nc1cccc2ncccc12)c1ccc(-c2ccc(Br)cc2)o1`, the “lipid storage change, negative = inhibition” value is -6.65% (inactive) and the cell number change was -12.1%.

As for `O=C(CN1CCNC(=O)C1)NCCc1ccc(Cl)cc1Cl`, the result was inactive and the cell number change stood at -23.8%.
